This is part of a sample that, as a whole, favours compounds with a hit. Of some 83,000 tested, about 20% had one in any assay.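 In brief: 96-well plates, 48 h treatment, single concentration, percent growth endpoint.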 Active and inactive are the calls of the source.
test system: SNB-75 CNS; experiment: NCI-60 one-dose screen, 48 h (100 = growth as untreated, 0 = no growth, -100 = all killed); conditions: 10 µM
Protocol: Growth inhibition of the SNB-75 human tumor cell line is measured as a screen for anti-cancer activity. Cells are grown in 96 well plates and exposed to the test compound for 48 hours. Compounds are tested at a single concentration, which is 10^-5 M for most compounds. The reported endpoint is percent growth (GI% or GIPRCNT), where numbers from 0 - 100% represent growth inhibition, and numbers from -100% - 0 represent cell death. For example, a value of 40 represents 60% growth inhibition. A value of 0 means no net growth occurred over the course of the experiment. A value of -40 indicates 40% of cells at the beginning of the experiment died by the end of the experiment. A value of -100 means all cells are dead at the end of the experiment.
NCI-60 Human Tumor Cell Lines Screen was performed using the standard one-dose NCI protocol, which is described in more detail at https://dtp.cancer.gov/discovery_development/nci-60/default.htm.
Compounds with GIPRCNT values below 10 were considered active. Activity score was based on GIPRCNT using the following formula: […]
Score is 0 for GIPRCNT values of 100 or above, 50 for GIPRCNT values of 0, and 100 for GIPRCNT values of -100.

| SMILES | growth |
| --- | --- |
| COc1cc2c(cc1OC)/C(=C\c1sc(Nc3ccc(O)cc3)nc1O)C(C(=O)O)=N2 | -16.4% (active) |
| CCCCCc1ccc(S(=O)(=O)Nc2cc(-c3csc(N(C)C(C)=O)n3)ccc2N2CCN(C)CC2)cc1 | 40% (inactive) |
| CCOC(=O)CNC(=O)CN(Cc1ccccc1)C(=O)[C@@]1(C)CCC[C@]2(C)[C@H]3C[C@H]4C(C(C)C)=C[C@]3(CC[C@H]21)[C@@H]1C(=O)OC(=O)[C@@H]14 | 81.7% (inactive) |
| CCOC(=O)CNC(=O)CN(Cc1ccccc1)C(=O)[C@@]1(C)CCC[C@]2(C)[C@H]3CC4C(C(C)C)=C[C@]3(CC[C@H]21)[C@@H]1C(=O)CCC(=O)[C@H]41 | 86.2% (inactive) |
| Cc1ccc(C(C)C)cc1NC(=O)c1ccccc1O | 46.4% (inactive) |
| CC1CC(c2ccc(N(C)C)cc2)=NN1c1nc(O)c(C2=c3cc(Br)ccc3=NC2=O)s1 (stereo not given) | 89.9% (inactive) |
| CC(=C(c1ccc(OCCCN(C)C)cc1)c1ccc(OCCCN(C)C)cc1)c1ccccc1 | -77.5% (active) |
| O/N=C(\CSc1nnc(-c2c[nH]c3ccccc23)n1-c1ccccc1)c1ccc(Br)cc1 | -19.9% (active) |
| O=C(NCCCCC(c1ccc(F)cc1)c1ccc(F)cc1)NCCCc1cccnc1 | 53% (inactive) |
| O=C(c1ccc(-n2c(=O)[nH]c3ccccc3c2=O)cc1)N1CCOCC1 | 80.9% (inactive) |
| Cc1ccc(-c2ccc(SCC(=O)Nc3ccc(S(N)(=O)=O)cc3Br)nn2)cc1 | 68% (inactive) |
| CNCc1cccc2c1OCCCCCC[C@@](C)(O)CC1(CC1)S(=O)(=O)c1ccc(cc1)-c1cnc(N)c(n1)C(=O)N2 | -93.8% (active) |
| Cc1ccc(C(=O)Nc2ccc(-n3c(C)nc4c(cnn4-c4ccccc4)c3=O)cc2)cc1 | 82.8% (inactive) |
| COc1ccc2cc([C@H](C)C(=O)NCc3ccccc3)ccc2c1 | 6.97% (active) |
| O=c1nc(-c2ccccc2)cc(-c2cc3ccccc3nc2Cl)[nH]1 | 26.5% (inactive) |
| CO[C@H]1CSS[C@@H]1Cn1nc(-c2ccc(Oc3ccccc3)cc2)c2c(N)ncnc21 | 104% (inactive) |
| Cc1cc(C)cc(Oc2cccc(-c3c(C)nnn3C3CCN(CCN(C)C)CC3)n2)c1 | 16.7% (inactive) |
| Cc1ccc(/C=C(\C#N)n2nnc3c(F)cccc32)cc1 | 17.9% (inactive) |
| O=c1[nH]c2ccc(Cl)cc2cc1CSc1ccc(Nc2nccc(-c3ccc4ccccc4c3)n2)cc1 | 107% (inactive) |
| OCc1[nH]nc2cc(Nc3ncc4ccc(Br)c(OC5CCC(O)CC5)c4n3)ccc12 (stereo not given) | -44.1% (active) |

| SMILES | growth |
| --- | --- |
| O=C1NC(=NC2CCCCCC2)N/C1=C\c1ccc2ncoc2c1 | 14.7% (inactive) |
| CC(C)(C)c1ccc(NCc2cn(-c3ccc(C(=O)O)cc3)nc2-c2ccc(C#N)cc2)cc1 | 59.1% (inactive) |
| Cc1ccc(-c2cc(C(=O)N=Nc3c(O)[nH]c4ccc(Br)cc34)c3ccccc3n2)cc1 | 102% (inactive) |
| CC1(C)[C@@H](NCO)CC[C@]2(C)[C@H]3C(=O)C=C4[C@@H]5C[C@](C)(CO)CC[C@]5(C)CC[C@@]4(C)[C@]3(C)CC[C@@H]12 | 106% (inactive) |
| Cc1ccc([N+](=O)[O-])c(C(=O)Nc2ccc(-c3ccc4c(c3)NC(=O)/C4=C\c3ccc[nH]3)cc2)c1 | 42.7% (inactive) |
| O=C(c1ccc(Cl)cc1)C1[C@H](c2ccc(Br)cc2)[C@@H](c2ccccc2)NC12C(=O)Nc1ccccc12 (stereo not given in full) | 15% (inactive) |
| O=C(N/N=C/c1ccc(B(O)O)o1)c1[nH]c2ccc(Br)cc2c1-c1ccccc1 | 98.1% (inactive) |
| COc1cccc(-c2ccc(/C=N/NC(=O)c3[nH]c4ccc(Br)cc4c3-c3ccccc3)o2)c1 | 31% (inactive) |
| C/C(=N\N=C\c1ccc(Cl)c([N+](=O)[O-])c1)c1ccc2c(c1)Nc1ccccc1S2 | 109% (inactive) |
| C=C1CCC2C3(C)COC(c4c(F)cccc4F)OC3CCC2(C)C1CC(O)C1=CCOC1=O (stereo not given) | 45.1% (inactive) |
| Cc1ccc(-c2nc(Nc3ccc(C)c(S(N)(=O)=O)c3)c3ccccc3n2)cc1 | 116% (inactive) |
| O=C(NO)c1ccc(CNc2nc(-c3ccccc3)c3ccccc3n2)cc1 | 29% (inactive) |
| Cc1noc2c(Cc3ccccc3)nn(CC(=O)N/N=C/c3ccc(Br)cc3)c(=O)c12 | 35.3% (inactive) |
| COc1cc(/C=C/C(=O)c2ccc(NC(=O)CN3C(=O)NC(C)(c4ccccc4)C3=O)cc2)cc(OC)c1OC (stereo not given) | 83.8% (inactive) |
| O=c1oc2ccc(-c3ccc(F)cc3F)cc2c(=O)n1-c1ccc(F)c(Cl)c1 | -23.7% (active) |
| O=C(Nc1ccc(Cl)c([N+](=O)[O-])c1)Nc1ccc(Cl)c([N+](=O)[O-])c1 | 61.2% (inactive) |
| CCOC(=O)C1=C(N)N(c2ccc(C)cc2)C2=C(C(=O)CC(C)(C)C2)C1c1ccccc1OC (stereo not given) | 105% (inactive) |
| CC1=C(c2cc(-c3ccc(Cl)cc3)c(C#N)c(N)n2)C(c2ccccc2)NC(=S)N1 (stereo not given) | 36.5% (inactive) |
| CC1(C)CC[C@]2(C(=O)Nc3ccccc3)CC[C@]3(C)C(=CC[C@@H]4[C@@]5(C)CC[C@H](N)C(C)(C)[C@@H]5CC[C@]43C)[C@H]2C1 | 95.6% (inactive) |
| CCOC(=O)C1=C(N)N(c2ccccc2)C2=C(C(=O)CC(C)(C)C2)C1c1ccccc1OC (stereo not given) | 94% (inactive) |

— PubChem BioAssay (NCI)
